# Reference: ChEMBL document CHEMBL1201862, “PubChem BioAssay data set” (2004)
# About 1,000 (77%) of roughly 1,300 compounds were called active. Another 7% or so got no clear call; they are omitted. No cut-off for these calls is given here. So high a share suggests a set chosen from earlier hits. A selection follows.
# Tested on: Giardia
# Assay: qHTS of small molecules that selectively kill Giardia lamblia: Hit Validation. [Related pubchem assays (depositor defined):AID540272]
# Format: functional
# Settings: read-out: Potency
row,Structure (SMILES),AC50
1,CCCc1nnc(NC(=O)C2C(=O)c3cccc4c3N(CC4)C2=O)s1 (stereo unspecified),16.3 µM (active)
